According to PubChem BioAssay AID690 (Sanford-Burnham Center for Chemical Genomics, 2007):
Hit rate of the full screen: of about 96,000 compounds, about 80 (0.08%) were called active. How the calls were made is not given here. These entries were drawn from the full list. Measured potencies and affinities stand elsewhere. Residues, ends and D or L forms follow the SMILES beside them.

molecular target: Alkaline phosphatase, placental type (Homo sapiens) (UniProt P05187); assay: PLAP enzyme inhibitors, biochemical, luminescence, HTS (AID 690); conditions: purified PLAP, luminescent substrate; at 20 µM; stronger effect = higher value
Sequence (P05187 whole entry, looked up): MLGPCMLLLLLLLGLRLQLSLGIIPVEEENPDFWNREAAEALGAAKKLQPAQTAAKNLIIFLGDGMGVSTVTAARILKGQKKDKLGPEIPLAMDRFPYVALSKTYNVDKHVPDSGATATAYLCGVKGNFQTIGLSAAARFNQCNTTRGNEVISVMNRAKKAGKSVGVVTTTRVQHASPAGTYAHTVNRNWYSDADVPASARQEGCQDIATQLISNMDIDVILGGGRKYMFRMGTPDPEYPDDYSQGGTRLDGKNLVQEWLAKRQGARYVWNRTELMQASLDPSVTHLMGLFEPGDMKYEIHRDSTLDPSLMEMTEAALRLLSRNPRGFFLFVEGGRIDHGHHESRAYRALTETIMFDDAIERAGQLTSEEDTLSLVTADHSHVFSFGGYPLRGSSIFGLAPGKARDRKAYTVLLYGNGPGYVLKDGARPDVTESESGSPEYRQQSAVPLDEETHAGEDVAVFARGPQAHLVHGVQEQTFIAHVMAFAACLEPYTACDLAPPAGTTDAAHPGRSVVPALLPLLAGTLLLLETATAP

inhibition, inactive:
O=C(CCCn1c(SCC(=O)NCC2CCCO2)nc2ccccc2c1=O)NCc1ccccc1 (stereo not given) -31.1%
O=C(CCCn1c(SCC(=O)NCC2CCCO2)nc2ccccc2c1=O)NCC1CCCO1 (stereo not given) -4.3%
CC(C)(C)c1nn(-c2ccccc2)c2[nH]c(=O)c(CNc3ccc4c(c3)OCCO4)cc12 -71.4%
Cc1ccc(C(=O)CN(C(=O)c2ccc(Cl)c(Cl)c2)N2C(=O)C3CCCCC3C2=O)cc1 (stereo not given) -10.4%
CCC(=O)Nc1cccc(C(=O)/C=C/c2ccccc2)c1 -3.5%
O=C(/C=C/NNC(=O)c1cccc(Br)c1)c1cccc(Br)c1 -55.3%
O=C(CCN1C(=O)c2ccccc2C1=O)NC1=NCCS1 8.9%
CCOC(=O)C1=NN(c2ccccc2)C(=O)/C1=C\c1ccc(N(C)C)cc1 2.6%
CC1=NOC(=O)/C1=C/c1ccc(N(C)C)cc1 -1.4%
Cc1ccc(C(=O)Nc2nc3ccc(S(C)(=O)=O)cc3s2)s1 1.6%
Cc1ccc(CS/C(Nc2ccccc2C)=C(\C#N)C(=O)NCc2ccco2)c(C)c1 -32.5%
CC(C)Oc1ccc(CNC(=O)CC(c2ccccc2)c2cc(Cl)ccc2O)cc1 (stereo not given) -26.3%
CCc1c(C#N)c(N)nc(SCC(=O)OCc2ccccc2)c1C#N 14.4%
COC(=O)CSc1nsc(SCC(=O)OC)c1C#N 13.1%
c1ccc2c(CSCCc3ccncc3)cccc2c1 -15.7%
c1ccc(SCCc2ccncc2)cc1 -3.2%
O=C(O)CSCc1ccc(Cl)cc1 -5.7%
CS(=O)(=O)NCCSCc1ccc(Cl)cc1 -9.2%
CCn1c(C)c(C(C)=O)c(N2CCN(c3ccccc3)CC2)nc1=S -3.4%
O=C(NCc1ccc2c(c1)OCO2)C1CCCN(S(=O)(=O)c2cccc3nonc23)C1 (stereo not given) -13.3%
O=C1N2CCSC2=NC1(Nc1ccccn1)C(F)(F)F (stereo not given) 2%
CCC(CC)NC(=O)Cc1ccccc1[N+](=O)[O-] -5.8%
COc1ccc(CNC(=O)c2ccccc2[N+](=O)[O-])cc1 -9.5%
Cc1ccc(N(CC(=O)NCc2ccncc2)S(C)(=O)=O)cc1Cl -7%
O=C(CSc1nnc(Cn2nnc3ccccc32)o1)N(Cc1ccc(F)cc1)c1ccccc1 2.6%
CCSc1nc2c(cnn2-c2ccc(C)c(C)c2)c(=O)[nH]1 -20.6%
CCOC(=O)CN1C(=O)S/C(=C/c2ccc(N3CCCCC3)o2)C1=O -4.2%
COC(=O)CN1C(=O)S/C(=C/c2ccc(N3CCCCC3)o2)C1=O -25.9%
CCO/C=C1/C(=O)N(CC)c2ccccc21 4.3%
O=C(OCC(O)CN1CCCCC1)C12CC3CC(CC(C3)C1)C2 (stereo not given) -58.5%
COC(=O)C(CC(C)C)NC(=O)C(N)Cc1ccccc1 (stereo not drawn) (H-Phe-Leu-OMe; configuration not given here) -5.6%
COC(=O)C(N)Cc1ccc(O)cc1 (stereo not given) 18.8%
O=C(CC(NC(=O)c1ccccc1Cl)c1ccccc1)Nc1ccc2c(c1)OCO2 (stereo not given) 2.4%
Cc1cccc(NC(=O)C2c3ccccc3C(=O)N3CCc4ccccc4C23)n1 (stereo not given) 2.2%
O=C(/C(=C/c1ccc(Cl)cc1)c1nc2ccccc2[nH]1)c1cccs1 -30.3%
COc1cc(/C=C(/C(=O)c2cccs2)c2nc3ccccc3[nH]2)ccc1O 33.6%
COc1cc(CNCCc2ccc(F)cc2)ccc1OCc1ccc(Cl)nc1 -50.6%
O=C(N1CCOCC1)C12CC3CC(C1)CC(c1ccccc1)(C3)C2 -20.7%
CCSC1=N/C(=C\c2ccc(C(=O)O)cc2)C(=O)S1 11.5%
CSC1=N/C(=C\c2ccc(C)cc2)C(=O)S1 1.7%
Cn1nc([N+](=O)[O-])nc1N1CCN(c2ccc(F)cc2)CC1 20.5%
CCOC(=O)N1CCC(NC(=O)C(CC(C)C)NC(=O)C2CCC(C)CC2)CC1 (stereo not given) -63.6%
CCN(CC)C(=O)Cn1c(=O)n(-c2ccccc2)c(=O)n1CC(=O)N(CC)CC 8.2%
COC(=O)c1cn[nH]c1NC(=S)Nc1ccc(Cl)c(Cl)c1 -146%
COC(=O)c1cn[nH]c1NC(=S)Nc1ccc(C)cc1Cl -10%
CN(C)S(=O)(=O)c1cccc(C(=O)Nc2cc(Cl)cc(Cl)c2)c1 -58.5%
Cc1noc(C)c1COC(=O)COc1ccc2c(C)cc(=O)oc2c1 8.3%
CCN1C(=C2C(=O)c3ccccc3C2=O)C=Cc2ccccc21 46.7%
CCOC(=O)/C(C#N)=C1/C=Cc2ccccc2N1CC 3.8%
CCOc1ccc(CSC(=N)N)cc1[N+](=O)[O-] -79.6%
CCCCCOc1ccc(CSC(=N)N)cc1[N+](=O)[O-] 34.2%
CCN1/C(=C/C(=O)c2ccco2)Sc2ccccc21 -0.2%
CCN1/C(=C2\OC(=S)N(C)C2=O)Sc2ccccc21 13.9%
CCN(CC)S(=O)(=O)c1ccc(C(=O)Nc2cc(C)cc(C)c2)cc1 6%
Cc1ccc2nc(SCC(=O)Nc3ccc4c(c3)OCCO4)[nH]c2c1 -75.7%
